# ChEMBL document CHEMBL3988442, “University of Dundee, Small-Polar-MMV Screening Library” (2021)
# Out of some 48,000 compounds screened, about 13,000 (27%) showed an effect of 50% or more. Some of the results follow.
# System: Wolbachia pipientis
# Assay: Anti-Wolbachia Cell-Based Screen
# Assay type: functional
# Parameters: scale not given: in the data most compounds retested in dose-response had high values
# Details: 5 µM
row,Compound,Percent Effect [%]
1,CN1CCOC(C(=O)Nc2nc(-c3ccc(Cl)cc3)n[nH]2)C1 (centres undefined),-7.364
2,Cc1cc(C)cc(-c2cccc(CC3(C(=O)O)CCOCC3)c2)c1,-21.94
3,CN1CC(C(=O)N2CCN(c3cccc(Cl)c3)C(=O)C2)NC1=O (centres undefined),98.1
4,COc1ccc(-c2ccccc2CCN)c(OC)c1OC,-10.47
5,Cc1cccc(C(C(=O)N2CC(c3ccccn3)C2)N(C)C)c1 (centres undefined),-0.3127
6,COCC(=O)N1CCC2(CCC2NS(=O)(=O)c2ccccc2)CC1 (centres undefined),2.757
7,CSCCC(O)C(=O)N1CCC(OCc2cccnc2)CC1 (centres undefined),-3.942
8,CC(=O)c1ccc(C(=O)N(C)Cc2nc(-c3ccccn3)no2)s1,-11.07
9,CN1CCC(c2[nH]ncc2S(C)(=O)=O)CC1,125.9
10,Cc1cc(C)c(CNC(=O)N2CCCN(C(=O)C(C)C)CC2)c(C)c1,-1.6
11,c1ccc(CN2CCN(c3ccc4nncn4n3)CC2)nc1,81.68
12,CCn1cnc(NC(=O)N2CCC(c3ccc(F)cc3)C2)n1 (centres undefined),-5.373
13,COC1CCN(C(=O)CC2CCCC2)CC(=O)N(C)c2ccccc21 (centres undefined),104.1
14,COc1cc(CNC(=O)C2CC(=O)N(C(C)C)C2)ccn1 (centres undefined),-0.8085
15,COCCC(=O)N1CCOCC2(CCN(Cc3cccs3)C2)C1.O=C(O)C(F)(F)F (centres undefined),93.92
16,OC(CN1CCC(c2ccn[nH]2)CC1)c1cc(F)ccc1F (centres undefined),116
17,COc1ccc(-c2cccc(-c3ccn(CCCN(C)C)n3)c2)nn1,-20.49
18,CC(CC(=O)NCCS(N)(=O)=O)C1CCCCC1 (centres undefined),93.71
19,COc1ccc(CN2CCCC2)cc1Oc1ccc(NC(C)=O)cc1,-0.1715
20,CO[C@H]1CN(C(C)C)C[C@@H]1NC(=O)c1cc(-c2ccccc2F)n[nH]1,-41.59
21,Cc1cc(C2CCCN2Cc2cc(=O)n(C)c(=O)n2C)on1 (centres undefined),-9.858
22,Cn1nc(C(=O)N2CCCCCC2)cc1NC(=O)c1ccccc1,99.88
23,CCC(NC(=O)NC1CCN(S(C)(=O)=O)CC1)c1cccs1 (centres undefined),5.409
24,CCN(C(=O)CN1CCCC1c1cc(C)no1)c1ccccc1C (centres undefined),-1.91
25,COc1ccc(CNC(Cc2ccsc2)c2ccc(C)cn2)cc1OC.Cl (centres undefined),112.1
26,COCC1Cn2nnc(-c3cnn(C)c3)c2CN1Cc1ccsc1.O=C(O)C(F)(F)F (centres undefined),97.96

row,Compound,Percent Effect [%]
1,COCCNCc1cc2ccc(C)c(C)c2[nH]c1=O,110.6
2,Cc1cc(C2CCCN2C(=O)Cn2c(C)cc(=O)c3ccccc32)on1 (centres undefined),-2.941
3,CCN(Cc1ccccc1)C(=O)CN1CCCC(Cn2cncn2)C1 (centres undefined),3.711
4,c1ccc(-c2nnc3n2CCN(c2nc(C4CC4)ns2)C3)cc1,-0.2636
5,COC[C@@]12CC[C@@H](N3CCOCC3)C[C@H]1CCN(c1cc(C)ccn1)C2,-3.135
6,Cn1c(=O)ccn(CC(=O)N2CCCC(n3cccn3)C2)c1=O (centres undefined),-17.99
7,COc1cc(N2CCC(c3nccn3Cc3ccccn3)CC2)ncn1,2.703
8,O=C(C1CCC1)N1CCC2(COCc3cnc(-c4cccnc4)nc32)C1 (centres undefined),-1.349
9,CC(=O)NCc1ccc(C(=O)N2CCCc3c(F)ccc(C)c32)o1,-10.88
10,CNC(=O)C1CCN(CC(=O)Nc2cc(C(C)C)no2)CC1,108.1
11,CCn1ccc(C(=O)N2CCOC(c3nc(-c4cccs4)no3)C2)n1 (centres undefined),106.6
12,COCC1CC2(CCN(C(=O)c3cc(C)oc3C)CC2)CN1C(C)C.O=C(O)C(F)(F)F (centres undefined),17.98
13,O=C(O)C(F)(F)F.c1csc(CN2CCCn3cnc(COCC4CC4)c3C2)c1,-4.67
14,Cc1ccc(NC2(C(=O)NCc3c(C)n[nH]c3C)CCCC2)cc1,1.889
15,COc1ccc(Cl)cc1C(=O)N1CCOC2(CNCCOC2)C1 (centres undefined),-14.44
16,CC1(C)OCC2(CO1)CN(C(=O)c1ccccc1Cl)C2,5.486
17,CC(C)c1nc(O)c2nnn(C[C@@H]3CCCN(Cc4ccsc4)C3)c2n1,123.6
18,c1cc2nc(C3CCNCC3)nn2cc1NC1CCC1,109.6
19,CCN(CC(=O)NCCc1nc(C)no1)Cc1ccc(Cl)cc1,-3.181
20,CN(C)CC1CN(Cc2coc(-c3ccccc3Cl)n2)CCO1 (centres undefined),-0.3444
21,Cc1ncc(CNCC(=O)NCC(F)(F)F)n1-c1ccccc1,-11.81
22,COCCSc1ccc(C(C)NC(=O)Nc2cccnc2)cc1 (centres undefined),-3.032
23,O=C(O)C(F)(F)F.c1cncc(N2CCC3(CCCN(c4ccncc4)C3)CC2)c1,92.43
24,COc1cc(N2C[C@@H](C)[C@](O)(C3CC3)C2)ncn1,-12.89
25,O=C(N[C@@H]1CN(c2ncccn2)[C@@H]2CCCO[C@@H]21)c1cscn1,-1.481
26,CN(Cc1cscn1)C1CCN(C(=O)OC(C)(C)C)CC1,-0.6066

row,Compound,Percent Effect [%]
1,NC(=O)C1CCCN1Cc1ccccc1NC(=O)CC(F)(F)F (centres undefined),-9.794
2,CC(NC(=O)N1CCc2sccc2C1)c1nncn1C (centres undefined),8.221
3,CCOC[C@@H]1CC[C@H]2[C@H](CCN2S(=O)(=O)Cc2ccccc2)O1,-7.135
4,Cc1cc(C(F)(F)F)nc(CNC(=O)CCCN2CCCCC2)n1,-0.7363
5,CC(C)N(Cc1cccc(Cl)c1)Cc1nc2c(cnn2C)c(=O)[nH]1,119.9
6,COCCOCCCC(=O)N1CCC(Cc2ccccc2OC)CC1,-18.09
7,N#CCSCCCN1CCN(C(=O)c2cccc(Cl)c2)CC1,87.64
8,COCCCC1(CO)CCCN(C(=O)c2cnc3c(c2)CCCC3)C1 (centres undefined),-5.76
9,CS(=O)(=O)N1CC[C@H]2[C@H](C[C@@H](Cn3cncn3)N2CC2CC2)C1.O=C(O)C(F)(F)F,-10.6
10,CC(C(=O)N1CCN(c2cnccn2)CC1)n1cncn1 (centres undefined),-0.9189
11,CC(=O)c1cn(CC(=O)N2CCCC(O)(CO)C2)c2ccccc12 (centres undefined),-9.342
12,COc1ccc(OC)c(S(=O)(=O)NC(=O)C(C)OC)c1 (centres undefined),1.842
13,Cc1nc(CNC(=O)NCC(O)c2ccc(F)c(F)c2)cs1 (centres undefined),9.084
14,CCN(CC)C(=O)c1c(Cl)cnn1CC,102.5
15,Cc1nc(COc2ccc(OC(C)C(N)=O)cc2)oc1C (centres undefined),1.86
16,CC(C)c1cc(C(=O)N2C[C@H]3CC[C@@H]2CN(Cc2cscn2)C3)no1,-2.131
17,Cl.O=C(NCC1CCC2(CCNCC2)CO1)c1cnccn1 (centres undefined),3.528
18,CC(C)(CNC(=O)NCCc1ccn(-c2ccccc2)n1)C(N)=O,145.8
19,CCc1nc(C)c(CN2CCN(c3ncnc4c(C)csc34)CC2)[nH]1,6.188
20,NC(=O)NC(=O)CCn1ccc(-c2ccccc2)n1,-9.301
21,COC1CCC(N(C)c2ccnc(N(C)C)n2)CC1 (centres undefined),2.902
22,CC(C)C1=NOC2(CCN(S(C)(=O)=O)CC2)C1,106.9
23,CN1CCC2(CCN(CC3CCOCC3)CC2)C1=O.O=C(O)C(F)(F)F,-1.769
24,Cn1cc(-c2nnn3c2COC(CNCc2nccs2)C3)cn1 (centres undefined),7.882
25,CCC(O)CNC(=O)C1(N(C)Cc2ccccc2)Cc2ccccc2C1 (centres undefined),-9.431
26,CCc1ccc(NC(=O)CC2Cn3ncnc3NC2=O)cc1 (centres undefined),123.1

row,Compound,Percent Effect [%]
1,CC(CC(=O)NCCNS(C)(=O)=O)C1CCCCC1 (centres undefined),132.7
2,Cc1ncc(CC(=O)N2CCC3(CCC(=O)N(C4CC4)C3)CC2)c(=O)[nH]1,3.916
3,Nc1nccnc1C(=O)N(Cc1ccco1)CC1CCCO1 (centres undefined),3.477
4,Cc1ccc(CNC(=O)CN(CCC(N)=O)c2ccc(F)cc2)cc1,105.8
5,CC(=O)N1CC[C@H]2OCC[C@@H](C(=O)Nc3cccnc3C)[C@H]2C1,87.27
6,CC(=O)N1CC[C@@]2(O)CCCC[C@H]2[C@@H]1c1ccccc1,132.1
7,COC(=O)C1CCN(C(=O)c2ccc(C)c(NS(C)(=O)=O)c2)CC1,-2.362
8,CCS(=O)(=O)N1CCC2(CCCN(Cc3ccc(F)c(F)c3)C2=O)C1 (centres undefined),-34.42
9,Cc1cccc(C(=O)NCc2ccc(OCCN(C)C)cc2)c1C,-6.28
10,Cc1ccc(CCNC(=O)NC2CCN(CC(F)(F)F)C2=O)cn1 (centres undefined),-2.04
11,Cc1cccc(OCCNC(=O)CN2CCCC2Cn2cncn2)c1 (centres undefined),115.7
12,CCOCC1CCN(C(=O)C(c2c(F)cccc2F)N(C)C)CC1 (centres undefined),-13.66
13,CCOC(=O)c1coc(N2CCN(Cc3cc(C)cc(C)c3)C(=O)C2)n1,-24.84
14,O=c1[nH]c2ccccc2c(=O)n1Cc1nnnn1C1CC1,-11.16
15,NC(=O)NC(CC(=O)N1CCc2sccc2C1)c1cccc(Br)c1 (centres undefined),93.59
16,CC(C)N(Cc1ccccc1)Cc1nnsc1Cl,2.332
17,Fc1cnc(N2CCOCC3(CCCN(c4nncs4)C3)C2)nc1 (centres undefined),-12.3
18,CN1CCN(Cc2cnc3n2CCN(C(=O)c2ccnnc2)C3)CC1,-11.55
19,CCNC(=O)NC[C@H]1Cn2c(-c3ccccc3)cnc2CO1,-18.82
20,O=C(c1nc(=O)[nH][nH]1)N1CCCC(c2cc(C(F)(F)F)[nH]n2)C1 (centres undefined),-1.931
21,CC(C)COC1CC2(CCN(C(=O)Cc3ccccn3)CC2)C1.O=C(O)C(F)(F)F,-2.519
22,O=C(CCn1ccccc1=O)Nc1ccc(I)cc1,-0.04239
23,COc1ccc(OC)c(C(C)Nc2nc3c(C)nn(C)c3c(=O)n2C)c1 (centres undefined),-10.12
24,NC(=O)CN1CCCC(C(=O)N2CCC(Oc3ncccn3)CC2)C1 (centres undefined),-4.684
25,Cc1cc(C)c(CNC(=O)NCCc2cccnc2)c(=O)[nH]1,-5.274
26,Cc1ccc(F)c(OC2(C(=O)O)CCN(C(=O)C3CCCC3)CC2)c1,-29.08
